From PubChem BioAssay come the findings set out here.

Assay [1] relates to TRPC4 beta (transient receptor potential cation channel C4), mouse. The assay can be described thus: TRPC4 cation channel opening, retest – cell-based, Fluo4 calcium, HEK293 TRPC4beta/mu-opioid, duplicates, 10 µM, confirmation (AID 2426;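 active = fluorescence ratio normalized to control raised more than 50% in primary screen plus both repeat runs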). The following applies: Fluo4 calcium fluorescence, at 10 µM; active compounds read high.
Assay [2] concerns transient receptor potential cation channel C4 beta (TRPC4), mouse. Nature of the assay: TRPC4 cation channel opening, second retest – cell-based, second round, Fluo4, HEK293 TRPC4beta/mu-opioid, 1 µM, confirmation (AID 2461;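 active = primary screen active and over 50% activation in each of two duplicate runs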). The following applies: Fluo4 calcium fluorescence, at 1 µM; active compounds read high.
For assay [3], the system named is TRPC4 (transient receptor potential cation channel C4 beta), mouse. Nature of the assay: potentiation of DAMGO EC20 TRPC4 response – cell-based, second round, Fluo-4, HEK293 TRPC4beta/mu-opioid, 1 µM, confirmation (AID 2554). The following applies: DAMGO EC20, Fluo-4 calcium flux, at 1 µM; active compounds read high. (In general: Calcium flux is commonly read through the fluorescence of an indicator in the cells.)

Assay [4] has as its system TRPC4 beta (transient receptor potential cation channel C4), mouse. The assay can be described thus: potentiation of DAMGO EC20 TRPC4 response – cell-based, Fluo-4, HEK293 TRPC4beta/mu-opioid, confirmation (AID 2555;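 active = primary screen hit whose calcium fluorescence ratio, in both repeats, exceeds the weak agonist control mean by 3 SD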). Particulars: DAMGO EC20, Fluo-4 calcium flux, at 10 µM; active compounds read high.
In assay [5] the target is Short transient receptor potential channel 4 (Mus musculus) (UniProt Q9QUQ5). The assay can be described thus: blockers of DAMGO-evoked TRPC4 calcium flux – cell-based, Fluo4, HEK293 TRPC4beta/mu-opioid, confirmation (AID 2636;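 active = calcium signal cut by more than 3 SD below the full-agonist control yet still positive, in both repeats and the earlier primary screen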). The following applies: at 10 µM; active compounds read high.
Short transient receptor potential channel 4 (Mus musculus), sequence (Q9QUQ5 whole entry, looked up): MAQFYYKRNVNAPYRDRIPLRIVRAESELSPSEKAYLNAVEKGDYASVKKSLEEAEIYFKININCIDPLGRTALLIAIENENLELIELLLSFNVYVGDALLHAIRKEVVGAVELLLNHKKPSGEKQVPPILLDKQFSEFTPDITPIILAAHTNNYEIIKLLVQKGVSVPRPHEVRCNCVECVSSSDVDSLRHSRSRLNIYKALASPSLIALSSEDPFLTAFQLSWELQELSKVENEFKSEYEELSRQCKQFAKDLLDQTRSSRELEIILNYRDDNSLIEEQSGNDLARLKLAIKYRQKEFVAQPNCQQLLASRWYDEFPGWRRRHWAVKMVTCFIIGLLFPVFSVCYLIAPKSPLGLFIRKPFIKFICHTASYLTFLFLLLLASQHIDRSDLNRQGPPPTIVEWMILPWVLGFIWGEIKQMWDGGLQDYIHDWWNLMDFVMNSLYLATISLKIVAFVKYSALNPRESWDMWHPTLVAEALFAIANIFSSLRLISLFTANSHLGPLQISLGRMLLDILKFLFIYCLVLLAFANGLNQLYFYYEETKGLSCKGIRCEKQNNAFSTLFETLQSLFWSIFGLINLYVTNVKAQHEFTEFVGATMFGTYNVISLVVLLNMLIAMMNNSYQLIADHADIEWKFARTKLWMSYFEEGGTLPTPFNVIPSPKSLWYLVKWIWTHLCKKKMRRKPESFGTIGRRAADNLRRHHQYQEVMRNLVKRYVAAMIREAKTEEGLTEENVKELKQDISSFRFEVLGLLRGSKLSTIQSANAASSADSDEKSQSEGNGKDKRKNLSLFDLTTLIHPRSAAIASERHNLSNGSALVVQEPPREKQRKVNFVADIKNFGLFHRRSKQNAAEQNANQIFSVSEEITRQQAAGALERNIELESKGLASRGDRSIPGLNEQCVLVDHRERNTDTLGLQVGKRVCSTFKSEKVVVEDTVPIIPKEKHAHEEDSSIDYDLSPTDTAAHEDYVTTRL
The target is the same in assay [6]. The assay can be described thus: blockers of DAMGO-evoked TRPC4 calcium flux – cell-based, second round, Fluo4, HEK293 TRPC4beta/mu-opioid, 1 µM, confirmation (AID 2637;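 active = calcium signal ratio cut to more than 3 SD under the fully stimulated control mean yet still positive, in both repeats and the primary screen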). The following applies: at 1 µM; active compounds read high.
The target is the same in assay [7]. The assay can be described thus: calcium entry via TRPC4 opening agents – cell-based, HEK293 TRPC4/mu-opioid, Fluo-4 calcium, dose response (AID 434937;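 active = primary screen activator hit with a dose response curve and TRPC4 channel activation at any tested dose; inactive = no activation, no dose response, or not a primary hit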).
The target is the same in assay [8]. Nature of the assay: potentiation of DAMGO-evoked TRPC4 calcium signal – cell-based, HEK293 TRPC4/mu-opioid, Fluo-4 calcium, EC20 DAMGO, dose response (AID 434941;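 active = earlier screen potentiator hit that boosts the TRPC4 ion channel at some dose, with a dose response; inactive = no potentiation, no dose response, or not a prior hit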;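 also: calcium entry triggered by an EC20 dose of DAMGO at the co-expressed mu-opioid receptor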).
Assay [9] has the same target. The assay can be described thus: block of DAMGO-driven TRPC4 calcium entry – cell-based, HEK293 TRPC4/mu-opioid, Fluo-4 calcium, dose response (AID 434942;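 active = primary screen inhibitor hit that blocks the TRPC4 channel at some tested dose, yielding a dose curve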).
Assay [10] has as its target Short transient receptor potential channel 6 (Mus musculus) (UniProt Q61143). The assay can be described thus: TRPC6 blockade by TRPC4 inhibitor hits – cell-based, HEK293, membrane potential dye, duplicate, selectivity assay for TRPC4 inhibitor project, confirmation (AID 434948;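 active = active in primary screen and both duplicates, each dropping signal beyond three positive-control SD with fluorescence still positive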). Particulars: HEK293 TRPC6, membrane potential dye fluorescence, at 10 µM; inhibition: active compounds read high, stimulated with maximal-effect acetylcholine unless noted; outcome: stimulated with maximal-effect acetylcholine unless noted.

Assay [11] shares this target. The assay can be described thus: TRPC6 opening by TRPC4 activator hits – cell-based, HEK293, membrane potential dye, duplicate, selectivity assay for TRPC4 activator project, confirmation (AID 434950;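 active = membrane potential signal rise above negative control mean plus 3 SD in both duplicates, also active in the earlier TRPC4 screen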). Particulars: HEK293 TRPC6, membrane potential fluorescence, at 10 µM; activation: active compounds read high; outcome: activation.
Assay [12] has the same target. The assay can be described thus: positive modulators of mouse TRPC6 channel – HEK293 cells, membrane potential dye, duplicate, selectivity assay for TRPC4 potentiator project, confirmation (AID 434952;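 active = compound raising the membrane signal above positive-control mean plus 3 SD in both repeats, and a primary screen hit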). Particulars: HEK293 TRPC6, membrane potential dye fluorescence, at 10 µM; maximal acetylcholine added after compound unless noted.
Assay [13] has as its target Short transient receptor potential channel 4 (Mus musculus) (UniProt Q9QUQ5). Nature of the assay: calcium flux activators in TRPC4/5HT1a cells, counter-screen for TRPC4 activator project, cell-based, second counter screen, HEK293 TRPC4/5HT1a, Fluo-4 (AID 434977;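 active = calcium signal rise above buffer-control mean plus 5 SD in both duplicates, and also a hit in the primary screen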). Particulars: Fluo-4 calcium flux, at 10 µM; active compounds read high.
Assay [14] is described as follows: serotonin-gated TRPC4 signal block – cell-based, second counter screen, HEK293 TRPC4/5HT1a, Fluo-4, counter-screen for TRPC4 inhibitor project, confirmation (AID 434978;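 active = primary screen active whose calcium signal fell more than 3 SD beyond the full-serotonin control mean in both duplicate plates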;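 as to outcome: serotonin given first at submaximal then at maximal dose after compound preincubation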). The following applies: Fluo-4 calcium flux, at 10 µM; inhibition: active compounds read high, serotonin added to trigger calcium flux unless noted; outcome: serotonin added to trigger calcium flux unless noted. For orientation: The purpose of a counterscreen is to sort out artefacts and off-target activity.

For assay [15], the system named is TRPC4 (mouse), co-expressed with 5HT1a in HEK293. Nature of the assay: enhancement of serotonin-evoked TRPC4 response – cell-based, second counter screen, HEK293 TRPC4/5HT1a, Fluo-4, counter-screen for TRPC4 potentiator project, confirmation (AID 434979;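 active = signal rise over 3 SD above mean of control wells given weak agonist, in both repeats and first screen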). Particulars: Fluo-4 calcium flux, at 10 µM; outcome: serotonin added at its EC20 dose unless noted; potentiation: active compounds read high, serotonin added at its EC20 dose unless noted.

Assay [16] is described as follows: nonspecific calcium rise without TRPC4 – cell-based, HEK293 mu-opioid receptor line, counter-screen for TRPC4 activator project, confirmation (AID 449723;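 active = hit in primary screen, with calcium signal over 5 SD above buffer well mean in both duplicates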;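 also: counter screen cells carry the mu-opioid receptor alone and lack TRPC4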). The following applies: HEK293 mu-opioid cells, Fluo-4 calcium fluorescence, at 10 µM; active compounds read high.
The nature of assay [17]: nonspecific potentiation of DAMGO calcium response – cell-based, HEK293 mu-opioid receptor line, counter-screen for TRPC4 allosteric potentiator project, confirmation (AID 449724;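 active = calcium signal rise more than 3 SD above the low-dose agonist control mean, in both duplicate plates and the primary screen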;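 also: HEK293 cells carrying mu-opioid receptor only with no TRPC4 channel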). The following applies: HEK293 mu-opioid receptor cells, Fluo-4 calcium flux, at 10 µM; compound added before EC20 DAMGO stimulus unless noted.
Assay [18] has as its target Inward rectifier potassium channel 2 (Mus musculus) (UniProt P35561). The assay can be described thus: inhibition of Kir2.1 inward rectifier potassium flux – cell-based, FluxOR thallium flux, duplicate, confirmation (AID 2032;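 active = Primary-screen hit whose thallium flux fell at least 3 control SD below untreated wells in both duplicates, with normal baseline fluorescence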;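 also: 0% = blank wells without stimulus and 100% = stimulated no-compound controls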). Particulars: Kir2.1-expressing cells, FluxOR thallium flux fluorescence, at 10 µM; active compounds read low.
Assay [19] can be described thus: parental HEK293 cell activity, no Kir2.1 – FluxOR thallium flux, duplicate, single concentration, counter-screen for Kir2.1 inhibitor project, confirmation (AID 2105;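 active = dye signal at least 3 control SD above or below untreated wells in both duplicates, raw fluorescence within 3, either direction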). Particulars: parental HEK293 cells, FluxOR thallium flux fluorescence, at 10 µM; 0% = unstimulated blank wells.

For part of these data: Entries with a potency or affinity are not part of this list. Some of the results follow. The source made the active and inactive calls.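 The calls were made as follows, unless noted: active = primary screen hit whose fluorescence ratio, in both repeats, exceeds the weak agonist control mean by 3 SD; inactive = the rest.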

Short transient receptor potential channel 6 (Mus musculus), sequence (Q61143 whole entry, looked up): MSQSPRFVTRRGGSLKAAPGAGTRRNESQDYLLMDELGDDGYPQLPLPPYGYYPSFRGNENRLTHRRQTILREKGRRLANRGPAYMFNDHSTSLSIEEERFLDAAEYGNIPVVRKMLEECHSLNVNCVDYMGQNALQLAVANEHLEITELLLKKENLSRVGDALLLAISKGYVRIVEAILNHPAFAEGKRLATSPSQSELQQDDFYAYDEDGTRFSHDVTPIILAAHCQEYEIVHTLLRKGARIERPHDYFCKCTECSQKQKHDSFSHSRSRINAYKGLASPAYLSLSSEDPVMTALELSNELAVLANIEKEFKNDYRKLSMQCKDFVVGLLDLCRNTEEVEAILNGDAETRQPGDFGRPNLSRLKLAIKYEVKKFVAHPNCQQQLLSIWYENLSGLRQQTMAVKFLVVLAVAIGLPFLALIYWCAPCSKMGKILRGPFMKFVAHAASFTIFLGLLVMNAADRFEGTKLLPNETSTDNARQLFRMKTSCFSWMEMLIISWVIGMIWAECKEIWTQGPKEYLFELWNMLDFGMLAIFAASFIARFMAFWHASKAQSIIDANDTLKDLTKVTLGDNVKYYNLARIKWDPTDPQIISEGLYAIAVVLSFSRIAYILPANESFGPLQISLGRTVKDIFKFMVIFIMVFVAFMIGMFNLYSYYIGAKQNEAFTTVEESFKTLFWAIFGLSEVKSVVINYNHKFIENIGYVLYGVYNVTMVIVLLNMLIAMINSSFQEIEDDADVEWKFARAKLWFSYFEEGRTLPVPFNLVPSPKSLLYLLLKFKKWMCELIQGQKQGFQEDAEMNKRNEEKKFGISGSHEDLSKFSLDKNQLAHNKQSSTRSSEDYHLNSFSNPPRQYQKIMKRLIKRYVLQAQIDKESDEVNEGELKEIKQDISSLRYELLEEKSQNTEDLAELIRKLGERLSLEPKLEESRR
Inward rectifier potassium channel 2 (Mus musculus), sequence (P35561 whole entry, looked up): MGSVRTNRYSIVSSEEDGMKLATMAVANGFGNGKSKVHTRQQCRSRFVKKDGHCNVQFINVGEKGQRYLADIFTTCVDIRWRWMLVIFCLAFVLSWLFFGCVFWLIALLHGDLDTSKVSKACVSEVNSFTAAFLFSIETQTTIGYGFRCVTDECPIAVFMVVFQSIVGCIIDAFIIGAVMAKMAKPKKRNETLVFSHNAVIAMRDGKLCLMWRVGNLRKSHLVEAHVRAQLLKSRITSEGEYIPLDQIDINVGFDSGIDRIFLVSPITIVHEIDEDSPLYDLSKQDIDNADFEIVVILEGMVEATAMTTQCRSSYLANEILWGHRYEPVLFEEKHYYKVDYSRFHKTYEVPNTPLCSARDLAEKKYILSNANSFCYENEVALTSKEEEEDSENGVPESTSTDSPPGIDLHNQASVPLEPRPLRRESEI

As to `Cc1cccc(N=Cc2c(O)n(-c3ccccc3C)c(=O)[nH]c2=O)c1`, the outcome in assay [1], in assay [2], in assay [3], in [5], in assay [6] and in [7] was inactive. The outcome in assay [8], in assay [9], in assay [11], in assay [13] and in [16] was inactive. For the same molecule, the potentiation in [4] was 28% (active); in assay [15] it was 32.1% [active compounds read high] (active). Further, the outcome in assay [10], in assay [12], in assay [14] and in assay [17] was “inactive [setting not given]” throughout.

As for `CCC1=Nc2cc(C(=O)N3CCC4(CC3)OCCO4)ccc2Sc2ccc(Br)cc21`, the outcome in [1], in [2], in [3], in assay [4], in assay [5] and in [6] was inactive. The outcome in [7], in assay [8], in [9], in assay [11], in assay [13] and in assay [16] was inactive. Moreover, the outcome in assay [10], in [12], in assay [14], in assay [15] and in assay [17] was “inactive [setting not given]” each time.

On to `Clc1ccc(OCC#CCN2CCCC2)cc1`, for which the result in assay [1], in [2], in [4], in assay [5], in assay [6] and in assay [7] was inactive. In addition, the outcome in [8], in [9], in [10], in assay [11], in assay [12] and in assay [13] was inactive. The outcome in assay [14], in assay [16] and in assay [17] was inactive. The potentiation was 30% (active) in [3] and 26% (active) in assay [15].

Regarding `Clc1ccc2c(c1)C(c1ccccc1Cl)=NCc1nnc(N3CCN(CCOc4ccccc4)CC3)n1-2`, the result in [1], in assay [2], in assay [3], in [5], in assay [6] and in [7] was inactive. In addition, the outcome in assay [8], in assay [9], in assay [10], in assay [11], in assay [12] and in assay [13] was inactive. The result in assay [14], in assay [16] and in assay [17] was inactive. The potentiation in assay [4] was 9% (active); in assay [15], 13.8% (active).

In the case of `Cc1ccc(-c2nc(N(C)C3CCN(C)CC3)c3ccccc3n2)cc1`, the result in assay [1], in assay [2], in [5], in [6], in assay [7] and in assay [8] was inactive. In addition, the outcome in assay [9], in assay [10], in [11], in [12], in assay [13] and in assay [14] was inactive. Besides, the result in assay [16] and in [17] was inactive. In addition, the potentiation is 14% (active) in [3], 24% (active) in [4] and 34.7% (active) in assay [15].

For orientation: inhibition means the relative decrease from the control value, in per cent. Regarding `CC(Cc1ccccc1)NCC(=O)Nc1cc(N(C)C)nc2ccccc12` (stereo not given), the outcome in assay [1], in assay [2], in assay [3], in [4], in assay [6] and in assay [7] was inactive. The outcome in [8], in assay [9], in assay [10], in [11], in assay [12] and in [13] was inactive. The result in assay [15], in assay [16] and in [17] was inactive. Besides, the inhibition in [5] was 82% (active); in [14] it was 46% (active).

Take `CCCCN1C(=O)NC(=O)C2(Cc3c(nc4c(C)cccn4c3=O)N3CCc4ccccc4C32)C1=O` (stereo not given): the result in assay [1], in assay [2], in [3], in assay [5], in [6] and in [7] was inactive. Moreover, the outcome in assay [8], in [9], in assay [11], in assay [13] and in assay [16] was inactive. The potentiation is 23% (active) in assay [4] and 37.1% [active compounds read high] (active) in assay [15]. Further, the outcome in assay [10], in assay [12], in assay [14] and in [17] was “inactive [setting not given]” each time.

Regarding `COc1ccc(Br)cc1CNCCc1cccc(Cl)c1`, in [18], the Tl flux remaining, % of negative control (active compounds read low) was 15.5% (active). The outcome in [19] was inactive.

As for `CCOc1cccc(=NC2CCCCC2)c2c(C)[nH]c(C)c12`, the Tl flux remaining, % of negative control (active compounds read low) in assay [18] is 46.5% (active). Also, the result in assay [19] was inactive.

As for `Nc1c([N+](=O)[O-])cc(F)c(N2CCNCC2)c1Br`, the outcome in [1], in assay [2], in assay [3], in [4], in assay [5] and in assay [6] was inactive. In addition, the result in assay [7], in assay [8], in assay [9], in assay [10], in assay [11] and in [12] was inactive. The outcome in assay [13], in assay [14], in [16] and in assay [17] was inactive. Also, the potentiation in [15] was 22.5% (active).

For `Cc1ccc(-c2cc(-c3ccccc3)cc(-c3ccccc3)[n+]2-c2ccccc2)cc1`, the result in [1], in assay [2], in assay [3], in assay [5], in assay [6] and in [7] was inactive. Besides, the result in assay [8], in assay [9], in assay [10], in assay [11], in [12] and in [13] was inactive. Further, the outcome in [14], in assay [16] and in assay [17] was inactive. Besides, the results for the potentiation in assay [4] and in [15] were 18% (active) and 9.63% (active), respectively.

For `Cc1cc(OC(C)C(=O)NCc2ccncc2)c2c3c(c(=O)oc2c1)CCCC3` (stereo not given), the result in [1], in assay [2], in assay [3], in assay [4], in assay [5] and in assay [6] was inactive. Further, the outcome in assay [7], in assay [8], in assay [9], in assay [10], in assay [11] and in [12] was inactive. Further, the result in [13], in [14], in [15], in [16] and in assay [17] was inactive.

As to `CCN(CC)P(=O)(/C=C(\Cl)c1ccccc1)/C=C(\Cl)c1ccccc1`, the result in assay [1], in assay [2], in [4], in [5], in [6] and in [7] was inactive. Moreover, the outcome in assay [8], in [9], in assay [10], in assay [11], in assay [12] and in [13] was inactive. In addition, the outcome in assay [14], in [15], in assay [16] and in [17] was inactive. The potentiation in assay [3] was 7% (active).

On to `O=[N+]([O-])c1ccc(N2CCNCC2)cc1N1CCCCCC1`, for which the result in [1], in [2], in assay [3], in assay [4], in [5] and in assay [6] was inactive. Further, the result in [7], in assay [8], in assay [9], in assay [10], in assay [11] and in assay [12] was inactive. The outcome in [13], in [14], in assay [16] and in assay [17] was inactive. Besides, in [15], the potentiation was 13.3% (active).

For `CCn1ccnc1CN1CCCC(C(=O)c2cccc(C(F)(F)F)c2)C1` (stereo not given), the outcome in [1], in assay [2], in assay [3], in assay [4], in [5] and in [6] was inactive. In addition, the result in assay [7], in [8], in assay [9], in assay [10], in assay [11] and in assay [12] was inactive. The result in assay [13], in assay [14], in assay [15], in [16] and in assay [17] was inactive.
